The values that follow come from PubChem BioAssay.

Values without a mark were called inactive.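 The calls were made as follows: active = compounds whose cell count with miR-34 switched on is under 0.7 times the count with it off; inactive = the rest.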

The nature of the assay: sensitizers of A549 cells to miR-34 induction, primary screen, imaging, A549 dox-inducible miR-34, nuclei and caspase counts (AID 1347080). Also: test concentration not given here. The following applies: A549 miR-34 inducible, Hoechst nuclei count, 48 h; stronger effect = lower value; cell number ratio, induced over uninduced.
Regarding `CCCCCC(=O)/C=C/[C@H]1[C@H](O)CC(=O)[C@@H]1CCCCCCC(=O)O`, the fold change was 1.03.

Take `CC(C)CCCC(C)NC(C)C` (stereo unspecified): the fold change is 0.993.

With `CCC(C)(C)C(=O)C(=O)N1CCCC[C@H]1C(=O)O[C@H](CCc1ccc(OC)c(OC)c1)c1cccc(N)c1`, the fold change was 0.702. For the molecule `CC(C)OC(=O)CCC/C=C\C[C@@H]1[C@@H](/C=C/[C@H](O)CCc2ccccc2)[C@H](O)C[C@@H]1O`, the fold change was 0.945. To `CCCCC[C@@](C)(O)/C=C/[C@H]1C(=O)C[C@H](O)[C@@H]1C/C=C\CCCC(=O)O` belongs 0.936; to `CCCCCCCCCCCCCCCC(=O)NCCS(=O)(=O)O`, 1.07. For `CC/C(=C\C(=N/O)C(N)=O)C(C)[N+](=O)[O-]` (stereo unspecified), the fold change is 1.05. To `CCCCCCCCCSCCCCCCCC(=O)O` belongs 0.943; to `CCCCC[C@H](O)/C=C/[C@@H]1[C@@H](CCCCC(CC(=O)O)OC)[C@@H](O)C[C@H]1O` (stereo partly specified), 0.924; to `CCOc1c2c(c(OCC)c3ccccc13)C(=O)N(c1ccc(CC(=O)NS(=O)(=O)c3ccccc3)cc1)C2`, 0.911. With `CCCCC/C=C/C/C=C/CCCCCCCC(=O)O`, the fold change was 1.12. Take `CCCCCCCCCCCCCCCCCCCC(=O)NCCO`: the fold change was 1.07. The figure for `O=C(O)CCC/C=C\C[C@@H]1C(=O)C[C@@H](O)[C@@H]1/C=C/[C@@H](O)CCc1ccccc1` is 0.867.

For `CC/C=C\C/C=C\C/C=C\CCCCCCCC(=O)NCCO`, the fold change is 1.05. For the molecule `CCCCCCCCCCCCCC(=O)OCC`, the fold change was 1.01. With `Nc1nc2c([nH]c(=O)n2[C@@H]2O[C@H](CO)[C@@H](O)[C@H]2O)c(=O)[nH]1`, the fold change is 1.03. To `Nc1nc2c([nH]c(=O)n2[C@H]2C[C@H](O)[C@@H](CO)O2)c(=O)[nH]1` belongs 0.857; to `CCCCC[C@H](O)/C=C/[C@H]1CC[C@H](O)[C@@H]1C/C=C\CCCC(=O)O`, 0.956; to `CCCCCCCCCCCCCCCNC(=O)C1CCCCC1`, 1.13.

Take `COc1ccc(C[C@H](N)C(=O)N[C@H]2[C@@H](O)[C@H](n3cnc4c(N(C)C)ncnc43)O[C@@H]2O)cc1`: the fold change was 0.887.

Take `CC(=O)OCOC(c1ccc2ccccc2c1)P(=O)(OCOC(C)=O)OCOC(C)=O` (stereo unspecified): the fold change was 1.11.

As for `CCCCC/C=C\C/C=C\CCCCCCCC(=O)OC(CO)CO`, the fold change is 0.978. In the case of `O=C(NCc1ccc(Cl)c(Cl)c1)O[C@H]1CCc2ccccc21`, the fold change is 1.02. The figure for `CC/C=C\C/C=C\C/C=C\C/C=C\C/C=C\C/C=C\CCC(=O)NCCO` is 0.934; for `O=C(CCCCCc1ccccc1)c1nc2ncccc2o1` it is 1.06; for `CC(C)(O)c1ccccc1CC[C@H](SCC1(CC(=O)O)CC1)c1cccc(/C=C/c2ccc3ccc(Cl)cc3n2)c1` it is 1.04.
